Results published in paper PMC4336329 (PLoS ONE, 2015).
About 14,000 (4.5%) of roughly 310,000 compounds showed an effect of 50% or more. The effect is printed as a negative number. Shown is part of a subset that was picked to be rich in strong results.

biological target: human ether-à-go-go-related gene (hERG) potassium channel (human, UniProt Q12809); test: primary screen, population patch clamp on CHO cells stably expressing hERG; higher = less effect of the substance
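Note: peak tail current of the secondary pulse compared with the same well before compound.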

human ether-à-go-go-related gene (hERG) potassium channel, sequence (Q12809 whole entry, looked up): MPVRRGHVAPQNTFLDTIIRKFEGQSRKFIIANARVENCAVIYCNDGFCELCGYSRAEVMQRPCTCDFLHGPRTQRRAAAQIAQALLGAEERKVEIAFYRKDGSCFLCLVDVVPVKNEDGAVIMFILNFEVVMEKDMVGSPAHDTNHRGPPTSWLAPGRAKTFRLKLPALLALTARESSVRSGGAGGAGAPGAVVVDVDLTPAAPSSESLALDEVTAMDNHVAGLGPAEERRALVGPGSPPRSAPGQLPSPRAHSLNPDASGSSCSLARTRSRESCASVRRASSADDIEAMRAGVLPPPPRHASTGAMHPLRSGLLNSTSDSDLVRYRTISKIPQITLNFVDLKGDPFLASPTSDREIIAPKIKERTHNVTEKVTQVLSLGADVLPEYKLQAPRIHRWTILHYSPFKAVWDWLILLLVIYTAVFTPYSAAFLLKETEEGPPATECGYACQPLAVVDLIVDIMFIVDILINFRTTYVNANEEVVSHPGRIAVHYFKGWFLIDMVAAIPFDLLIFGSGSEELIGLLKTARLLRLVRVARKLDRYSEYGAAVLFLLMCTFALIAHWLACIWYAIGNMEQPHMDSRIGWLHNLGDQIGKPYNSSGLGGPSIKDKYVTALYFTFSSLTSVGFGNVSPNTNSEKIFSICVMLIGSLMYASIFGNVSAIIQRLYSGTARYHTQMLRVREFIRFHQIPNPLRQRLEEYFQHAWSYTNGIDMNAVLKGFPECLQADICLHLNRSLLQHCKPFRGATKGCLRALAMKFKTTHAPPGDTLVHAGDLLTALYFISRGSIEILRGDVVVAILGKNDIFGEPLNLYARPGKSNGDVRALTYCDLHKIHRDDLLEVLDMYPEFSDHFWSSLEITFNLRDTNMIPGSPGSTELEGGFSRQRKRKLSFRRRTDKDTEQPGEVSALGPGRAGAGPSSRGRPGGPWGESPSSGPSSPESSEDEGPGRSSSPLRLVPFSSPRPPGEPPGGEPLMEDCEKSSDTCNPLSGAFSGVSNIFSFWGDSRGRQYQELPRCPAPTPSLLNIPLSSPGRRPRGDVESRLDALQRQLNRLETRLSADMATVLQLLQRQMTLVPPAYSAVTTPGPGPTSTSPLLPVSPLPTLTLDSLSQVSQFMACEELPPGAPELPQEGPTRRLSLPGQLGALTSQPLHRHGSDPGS

In order of rising “hERG current change (%, negative = inhibition) at 10uM” value:
1. c1ccc(Cn2c(CNc3nc4ccccc4n3CCN3CCOCC3)nc3ccccc32)cc1  -84.3%
2. CCCCCCCNC1=CC(=O)CC(c2ccccc2)C1 (stereo not drawn)  -81.3%
3. O=C(CCc1nnc2n(Cc3ccc(F)cc3)c(=O)c3ccccc3n12)N1CCN(c2ccccn2)CC1  -79.2%
4. CCCCCCCNC1=CC(=O)CC(c2ccco2)C1 (stereo not drawn)  -76.9%
5. COc1ccc(NC(=O)c2cc([N+](=O)[O-])ccc2NC(=O)CNC2CCCCC2C)c(OC)c1 (stereo not drawn)  -76.3%
6. O=C(CCCCCBr)N1CCC(CC2CC(c3ccc(Cl)cc3)=NO2)(C(=O)NCC2CCCCC2)CC1 (stereo not drawn)  -74.6%
7. COc1ccc(Cl)cc1NC(=O)CNCC(c1ccccc1)N(C)C.O=C(O)C(=O)O (stereo not drawn)  -73.9%
8. CC(C)OCCCn1c(=O)c2ccccc2n2c(CCC(=O)N3CCN(c4ccccn4)CC3)nnc12  -71.1%
9. O=C(CCCCCBr)N1CCC(CC2CC(c3cccc(Br)c3)=NO2)(C(=O)NCC2CCCCC2)CC1 (stereo not drawn)  -69%
10. c1ccc(Cn2c(CNc3nc4ccccc4n3CCN3CCCCC3)nc3ccccc32)cc1  -68.5%
11. Cn1c(CNc2nc3ccccc3n2CCN2CCCCC2)nc2ccccc21  -65%
12. CC(C)CCn1c(=O)c2sccc2n2c(CCCC(=O)N3CCN(c4ccccn4)CC3)nnc12  -65%
13. CCCCCN(C(=O)CCC(=O)OCC(=O)c1cccc(OC)c1)c1c(N)n(CCCC)c(=O)[nH]c1=O  -64.6%
14. CCCCCN(C(=O)CCC(=O)OCC(=O)c1ccc(CCC)cc1)c1c(N)n(CCCC)c(=O)[nH]c1=O  -61.5%
15. CCOC(=O)c1cc(NC(=O)CNCC(c2ccccc2)N(C)C)cc(C(=O)OCC)c1.O=C(O)C(=O)O (stereo not drawn)  -57.7%
16. O=C(CCc1nnc2n(Cc3ccc(Cl)cc3)c(=O)c3ccccc3n12)N1CCN(c2ccccn2)CC1  -57%
17. COc1ccc(CNC2CCCCC2C)c(OC)c1 (stereo not drawn)  -56.9%
18. O=C(c1ccccc1)N1CCC(CC2CC(c3ccc(Cl)cc3)=NO2)(C(=O)NCC2CCCCC2)CC1 (stereo not drawn)  -52%
19. CCCCCN(C(=O)CCC(=O)OCc1ccc(Cl)cc1Cl)c1c(N)n(CCCC)c(=O)[nH]c1=O  -50.1%
20. O=C(C1CCCC1)N1CCC(CC2CC(c3cccc(Br)c3)=NO2)(C(=O)NCC2CCCCC2)CC1 (stereo not drawn)  -49.9%
21. CCCCCN(C(=O)CCC(=O)OCc1ccccc1Cl)c1c(N)n(CCCC)c(=O)[nH]c1=O  -49.8%
22. CC(C)n1c(NCc2nc3ccccc3n2C)nc2ccccc21  -46.4%
23. CC1(C(=O)N2CCC(CC3CC(c4ccc(Cl)cc4)=NO3)(C(=O)NCC3CCCCC3)CC2)CC1 (stereo not drawn)  -40.8%
24. Cc1ccc(NC(=O)CNCC(c2ccccc2)N(C)C)cc1F.O=C(O)C(=O)O (stereo not drawn)  -38.1%
25. COc1ccc(CNC2CCCc3ccccc32)c(OC)c1 (stereo not drawn)  -36.9%
26. CCCCCN(C(=O)CCC(=O)OCC(=O)c1ccc(C(C)(C)C)cc1)c1c(N)n(CCCC)c(=O)[nH]c1=O  -33.7%
27. CCCCCN(C(=O)CCC(=O)OCC(=O)c1ccc(F)c(F)c1)c1c(N)n(CCCC)c(=O)[nH]c1=O  -33.7%
28. c1coc(CNc2nc3ccccc3n2CCN2CCOCC2)c1  -33.2%
29. O=C(c1ccccc1-c1nc(-c2ccc(F)cc2)no1)N1CCCC1  -30.8%
30. Cc1ccc(Cl)cc1NC(=O)CNCC(c1ccccc1)N(C)C.O=C(O)C(=O)O (stereo not drawn)  -30.3%
31. O=C(C1CCCC1)N1CCC(CC2CC(c3ccc(Cl)cc3)=NO2)(C(=O)NCC2CCCCC2)CC1 (stereo not drawn)  -24.1%
32. CC(C)(C)OC(=O)N1CCC(CC2CC(c3ccc(Cl)cc3)=NO2)(C(=O)NCC2CCCCC2)CC1 (stereo not drawn)  -19.5%
33. CCn1c(=O)c2sccc2n2c(CCCC(=O)N3CCN(c4ccccn4)CC3)nnc12  -17.6%
34. Cn1c(CNc2nc3ccccc3n2C)nc2ccccc21  -15.2%
35. CC(C)OCCCn1c(=O)c2ccccc2n2c(CCC(=O)NCc3ccccn3)nnc12  -14.4%
36. O=S(=O)(Nc1ccc2c(c1)OCCO2)c1cccc2nsnc12  -11.2%
37. Cn1c(=O)c2sccc2n2c(CCCC(=O)N3CCN(c4ccccn4)CC3)nnc12  -11.1%
38. Cn1nc(C(=O)Nc2ccc(Cl)c(S(=O)(=O)N3CCOCC3)c2)c2ccccc2c1=O  -9.05%
39. CC#CC(=O)N1CCC(CCC(=O)N(C)Cc2ccccc2)CC1  -7.72%
40. C=CCc1cccc(CNc2nc3ccccc3n2CCN2CCOCC2)c1O  -6.61%
41. COc1ccc(CC(=O)NC2CCCCCC2)c(OC)c1  -3.09%
42. CCN(CC)CCn1c(NCc2nc3ccccc3n2Cc2ccccc2)nc2ccccc21  -2.44%
43. COCCCn1c(=O)c2sccc2n2c(CCCC(=O)N3CCN(c4ccccn4)CC3)nnc12  -2.18%
44. CNC1=CC(=O)CC(c2ccccc2)C1 (stereo not drawn)  -1.58%
45. O=C(c1ccccc1)N1CCC(CC2CC(c3cccc(Br)c3)=NO2)(C(=O)NCC2CCCCC2)CC1 (stereo not drawn)  -1.49%
46. CCCCCN(C(=O)CCC(=O)OCC(=O)NCc1cccc(OC)c1)c1c(N)n(CCCC)c(=O)[nH]c1=O  -0.375%
47. CCCS(=O)(=O)N1CCC(C(=O)NCCCOC)CC1  -0.339%
48. O=[N+]([O-])c1ccc(Cl)cc1CNc1ccc(F)c(F)c1  0.95%
49. Cc1c(C(N)=O)sc2nc(-c3ccccc3)cn12  1.01%
50. COc1ccc(Oc2ncnc3sccc23)cc1  1.8%
51. CC(=O)c1ccc(NC(=O)CNCC(c2ccccc2)N(C)C)cc1.O=C(O)C(=O)O (stereo not drawn)  2.26%
52. Cc1n[nH]c(=O)nc1NCc1ccccc1Cl  3.23%
53. CN(C)CCCNC1=CC(=O)CC(c2ccccc2)C1 (stereo not drawn)  3.58%
54. COc1ccc(NC(=O)CSC2CC(=O)N(c3ccc4c(c3)OCCO4)C2=O)cc1 (stereo not drawn)  4.54%
55. CCc1ccc(NC2=CC(=O)CC(c3ccco3)C2)cc1 (stereo not drawn)  5.49%
56. CC(C)CNC1=CC(=O)CC(c2ccco2)C1 (stereo not drawn)  6.11%
57. O=C(O)CCc1nnc2n(Cc3ccc(F)cc3)c(=O)c3ccccc3n12  6.3%
58. COc1ccc(NC(=O)c2cc([N+](=O)[O-])ccc2NC(=O)CNCc2ccccn2)c(OC)c1  7.29%
59. CCOC(=O)c1c(-c2ccc(C)s2)csc1N  7.8%
60. CCCCCN(C(=O)CCC(=O)OCC(=O)c1ccc(C(C)CC)cc1)c1c(N)n(CCCC)c(=O)[nH]c1=O (stereo not drawn)  8.1%
61. CCCCCN(C(=O)CCC(=O)OCc1cccc(Cl)c1)c1c(N)n(CCCC)c(=O)[nH]c1=O  8.16%
62. O=C(c1ccc(Cn2c(=S)[nH]c3ccccc3c2=O)cc1)N1CCN(c2ccccn2)CC1  8.99%
63. O=C(CSc1nc(NS(=O)(=O)c2ccccc2)cc(=O)[nH]1)Nc1ccccc1C(F)(F)F  9.04%
64. Cc1ccc(Cn2c(=O)c3ccccc3n3c(CCC(=O)O)nnc23)cc1  10.9%
65. C#CCOCCOCCOCCNc1nc(N2CCN(C(=O)Cn3cc(CCO)nn3)CC2)nc(N2CCN(C(=O)[C@H]([C@@H](C)O)n3cc(CCCC[NH3+])nn3)CC2)n1.[Cl-]  12.3%
66. COc1ccc(Cl)cc1NC(=O)CNC(c1ccccc1)c1ccccc1  12.6%
67. Fc1ccc(NC(=S)NCc2cccnc2)cc1  13.1%
68. O=C(NC1CCS(=O)(=O)C1)N1CCCCC1 (stereo not drawn)  13.2%
69. CC(C)(C)OC(=O)N1CCC(CC2CC(c3cccc(Br)c3)=NO2)(C(=O)NCC2CCCCC2)CC1 (stereo not drawn)  13.7%
70. CCOc1ccc(CCNC(=O)COC(=O)c2ccc(C)s2)cc1OCC  14.6%
71. O=C(Nc1nnc(SCC(=O)N2CCOCC2)s1)C1CC(=O)N(c2ccc(F)cc2)C1 (stereo not drawn)  15%
72. CCOC(=O)/C(=N\Nc1ncnc2ccccc12)c1ccc(OC)cc1  15%
73. Cn1c(SCC(=O)N2CCOCC2)nc2c(c1=O)SCC2  15.8%
74. Cc1cccc(/C=C/C(=O)c2cc(Br)ccc(=O)c2O)c1  16.7%
75. O=C(NC(=S)N1CCN(c2nc(-c3ccccc3)cs2)CC1)c1cncc(Br)c1  17%
76. COc1cc(S(=O)(=O)NCCN2CCOCC2)ccc1-n1cnnn1  17.5%
77. COc1ccc(C2NC(=O)C(C#N)=C(S)N2c2ccc(C)cc2)cc1OC (stereo not drawn)  18.2%
78. COc1cc(NC(=O)c2cc([N+](=O)[O-])ccc2NC(=O)CNC2CCCCC2C)cc(OC)c1 (stereo not drawn)  20.3%
79. O=C(O)c1ccc(Cn2cnc3scc(-c4ccccc4)c3c2=O)cc1  20.8%
80. CC(C)(O)[C@H]1Cc2cc3ccc(=O)oc3cc2O1  21.2%
81. CC(C)OCCCn1c(=O)c2ccccc2n2c(CCC(=O)O)nnc12  29.3%
